CYP2C9 inh: blocks human cytochrome P450 2C9; P11712; CYP2C9 Supersomes, luciferin-H conversion, luminescence; inhibition, % at 5 µM; actives 20% (n = 96,000); AID 777;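 active means blocking of liver enzyme CYP2C9 beyond about 50% at 5 µM, limit read from the data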
Cav32 inh: human Cav3.2 channel inhibition, primary screen. O95180. Cav3.2-expressing cells, Fluo-4 calcium fluorescence FDSS; stronger effect = lower value. B-score at 10 µM. actives 4% (n = 100,000);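 active means single-dose well whose peak fluorescence ratio is a statistical outlier from its plate by either plate-standardised score or position-corrected B-score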
CYP2C19 activ: cytochrome P450 2C19 (human) activation; recombinant CYP2C19, luciferin-H EGE luminescence; stronger effect = higher value; 0 = fully inhibited enzyme, 1 = untreated enzyme; activation factor at 5 µM; 96,000 tested, under 10 active;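 active means activation factor of at least 2 at 5 µM in the primary screen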;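 further: 0 = wells with 2.5 mM tranylcypromine and 1 = vehicle-only wells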
Target sequence (P33261 whole entry, looked up): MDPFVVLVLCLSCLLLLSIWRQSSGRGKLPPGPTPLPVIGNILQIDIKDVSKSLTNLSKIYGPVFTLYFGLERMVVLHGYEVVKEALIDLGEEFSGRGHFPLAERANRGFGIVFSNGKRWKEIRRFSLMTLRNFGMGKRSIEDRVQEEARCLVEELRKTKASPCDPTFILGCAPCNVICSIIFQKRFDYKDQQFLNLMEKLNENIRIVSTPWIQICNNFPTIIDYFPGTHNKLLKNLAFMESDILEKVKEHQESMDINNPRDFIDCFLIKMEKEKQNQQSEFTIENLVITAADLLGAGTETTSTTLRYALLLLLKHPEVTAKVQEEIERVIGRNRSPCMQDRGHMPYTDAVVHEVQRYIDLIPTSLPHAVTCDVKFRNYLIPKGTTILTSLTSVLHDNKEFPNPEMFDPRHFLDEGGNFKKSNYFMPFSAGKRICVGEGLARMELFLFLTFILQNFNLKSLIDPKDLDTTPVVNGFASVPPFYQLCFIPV
CYP2C9 activ: activators of human CYP2C9 | P11712 | recombinant CYP2C9, luciferin-H conversion, luminescence; stronger effect = higher value; factor 1 = untreated enzyme, 0 = blocked | activation factor at 5 µM | actives 1.4% (n = 96,000);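 active means activation factor of 2 or more for CYP2C9 at a 5 µM dose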;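 further: 0 = sulfaphenazole-blocked wells and 1 = vehicle-only wells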
CYP2C19 inh: inhibitors of human CYP2C19; actives 21% (n = 96,000); P33261; AID 778; CYP2C19 Supersomes, luciferin-H EGE luminescence, 30 min; inhibition, % at 5 µM;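 active means CYP2C19 inhibition above a set limit at 5 µM in the primary screen, cut at about 50% in these data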;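 further: plate controls were negative control wells for no effect and 2.5 mM tranylcypromine positive control for full effect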
* hit, by the source's call; · = no result given. Rows were chosen to be rich in hits. Some 27% of all compounds tested hit in one or more screens of this group.

SMILES | CYP2C9 inh | Cav32 inh | CYP2C19 activ | CYP2C9 activ | CYP2C19 inh
O=C1NC(c2cccs2)Nc2sc3c(c21)CCCC3 (centres undefined) | 60* | -0.48 | 1.1 | 0.4 | -14
c1coc(-c2nnc3sc(C4CCCCC4)nn23)c1 | 4 | -0.31 | 1 | 1 | 5
Cc1cccc(C)c1NC(=O)c1ccc(-n2cncn2)nc1 | 66* | 0.77 | 0.1 | 0.3 | 93*
COc1ccccc1NC(=O)CN1CCN(CC(=O)Nc2cc(NC(C)=O)ccc2OC)CC1 | 24 | 1.7 | 0.6 | 0.8 | 41
CC(CN1CCCCC1)OC(=O)C1c2ccccc2Oc2ccccc21 (centres undefined) | -17 | -0.38 | 0.3 | 1.2 | 72*
CCn1c(=O)cc(SCC(=O)NCC2CCCO2)c2ccccc21 (centres undefined) | -275 | 0.37 | 0.9 | 3.8* | 13
CCOc1ncccc1C(=O)N(C)CC1COc2ccccc2O1 (centres undefined) | 63* | -0.09 | 0.1 | 0.4 | 85*
O=C(Cn1nc(C(F)F)cc1C(F)F)NNC(=S)Nc1ccc(Cl)cc1 | 71* | -1.1 | 0.6 | 0.3 | 45
Cc1cc(NC(=O)CSc2ccc(-c3ccccc3)nn2)no1 | 35 | 2.4 | 0.6 | 0.7 | 44
CC(Nc1cc(N2CCN(C(=O)C(C)(C)C)CC2)ccc1[N+](=O)[O-])c1ccccc1 (centres undefined) | 50* | -4.2* | 0.4 | 0.5 | 56*
CCCCn1c(=O)[nH]c(=O)c2c1nc(COc1ccc(C#N)cc1)n2CCC | 90* | 0.33 | 0.7 | 0.1 | 25
O=C(CSc1nc2ccccc2n1CC(=O)N1CCCC1)Nc1nccs1 | 36 | -2.9 | 0.7 | 0.6 | 28
COc1ccc(CCNC(=O)NC2CCCCC2)cc1OC | 1 | · | 0.2 | 1 | 82*
COc1ccc(C(=O)N(C(C)C)C(C)C)c(OC)c1 | 10 | -0.014 | 1 | 0.9 | 4
O=C(COC(=O)C1CC2C=CC1C2)NCc1ccco1 (centres undefined) | 16 | 0.37 | 0.4 | 0.8 | 64*
CC(=O)NC(Cc1ccccc1F)C(=O)NC1CCN(C(=O)c2cnccn2)CC1 (centres undefined) | -1 | 0.62 | 1 | 1 | 0
CCOC(=O)c1nc2sc3c(c2c(=O)[nH]1)CCCC3 | 0 | -0.24 | 1 | 1 | -4
CC(=O)c1c(C)n(-c2ccccc2)c2ccc(OCC(O)CN3CCOCC3)cc12 (centres undefined) | 68* | -0.19 | 0.2 | 0.3 | 77*
CCOC(=O)CSc1nc2ccc(N3CCOCC3)cc2c(=O)n1Cc1ccc2c(c1)OCO2 | 75* | · | 0.2 | 0.3 | 81*
O=C(CN(C(=O)CCC(=O)Nc1nccs1)c1ccc(F)c(Cl)c1)NCc1ccco1 | 27 | · | 0.2 | 0.7 | 76*
COc1ccc(CNC(=O)C(c2ccc(C)o2)N(C(=O)c2csnn2)c2ccc(C(C)C)cc2)cc1 (centres undefined) | 52* | -7.1* | 0.5 | 0.5 | 51*
Cc1onc(-c2ccccc2Cl)c1C(=O)Oc1cc(N)n(S(=O)(=O)c2ccc(F)cc2)n1 | 12 | -0.57 | 1.1 | 0.9 | -6
COC(=O)c1ccc(N2C(=O)CC(N(C)Cc3ccccc3)C2=O)cc1 (centres undefined) | -15 | 0.32 | 0.9 | 1.1 | 6
COCCNC(=O)C(c1ccc(C)cc1)N(C(=O)CCC(=O)Nc1ccccn1)C1CCCC1 (centres undefined) | -4 | · | 0.8 | 1 | 18
CCc1nc2c(sc3nc(N4CCOCC4)c4c(c32)CC(C)(C)OC4)c(=O)o1 | 61* | · | 1 | 0.4 | -1
SMILES | CYP2C9 inh | Cav32 inh | CYP2C19 activ | CYP2C9 activ | CYP2C19 inh
Cc1ccc(NC(=O)CCN2CCN(C/C=C/c3ccccc3)CC2)cc1 | 13 | -0.21 | 0.8 | 0.9 | 16
COc1ccc(N(CC(=O)Nc2ccc(S(=O)(=O)N3CCOCC3)cc2)S(=O)(=O)c2ccccc2)cc1 | 48 | -1.1 | 0.7 | 0.5 | 28
COc1ccc(S(=O)(=O)N(CC(=O)N2CCN(c3ccccc3OC)CC2)c2ccccc2)cc1 | 87* | -3.2 | 0.2 | 0.1 | 85*
Nc1nc(C2CC2)c(Sc2sc(N)nc2C2CC2)s1 | 48 | · | 0.4 | 0.5 | 62*
O=C(CCC(=O)OCC(=O)c1cccc([N+](=O)[O-])c1)Nc1ccccc1Cl | -16 | 1 | 1.1 | 1.2 | -7
O=C(OC1C[C@@H]2CC3C[C@H](C1)N2CC3=O)c1c[nH]c2ccccc12 (some centres undefined) | · | -1.4 | · | · | ·
O=C(Cc1cccs1)N1CCC(c2nc3c(nnn3Cc3ccc(F)cc3)c(=O)[nH]2)CC1 | 96* | 0.3 | 0.6 | 0 | 41
Cc1ccc(OCC(=O)NN=C2c3ccccc3-c3ccccc32)cc1 | -7 | -0.04 | 1 | 1.1 | 4
Cc1ccc(S(=O)(=O)/N=C(\CSC(N)=O)Nc2ccccc2)cc1 | -87 | -0.97 | 0.8 | 1.9 | 21
CCOC(=O)C1=NN(C(=O)Nc2ccc(OC)cc2)C2C(=O)N(c3cccc(C(F)(F)F)c3)C(=O)C12 (centres undefined) | -6 | -0.77 | 0.9 | 1.1 | 6
O=C(Cc1ccccc1)NC(NCCCN1CCOCC1)(C(F)(F)F)C(F)(F)F | 18 | 0.54 | 0.8 | 0.8 | 15
CCCCC(C(=O)NCCC(C)C)N(CCCN1CCOCC1)C(=O)c1snc(C(N)=O)c1N (centres undefined) | -2 | 0.08 | 1 | 1 | 2
O=C(CC(=O)c1ccccc1)Nc1ccc2c(c1)OCCO2 | -13 | 0.028 | 0.8 | 1.1 | 20
O=c1[nH]c(SCc2ccccc2Cl)nc2c1CCC2 | 13 | -0.9 | 1.1 | 0.9 | -8
CC(=O)Nc1cccc(NC(=O)C2CCCN2C(=O)Nc2ccc(Cl)cc2)c1 (centres undefined) | 42 | -0.032 | 0.8 | 0.6 | 18
c1ccc(N2CCN(Cc3nnnn3C3CCCCC3)CC2)cc1 | 87* | 0.49 | 0.4 | 0.1 | 64*
O=C(OCc1ccccc1Cl)c1ccccc1C(=O)c1ccccc1 | 39 | -0.097 | 0.3 | 0.6 | 67*
Cc1ccc(N(Cc2ccccc2F)S(C)(=O)=O)cc1C | 73* | -1.2 | 0 | 0.3 | 98*
O=C(O)CSc1nnc(-c2cc3ccccc3o2)n1-c1ccccc1 | -9 | 0.2 | 1.1 | 1.1 | -11
O=C(Nc1ccc(Cl)cc1F)C1CCN(S(=O)(=O)c2cccnc2)CC1 | 17 | 0.57 | 0.9 | 0.8 | 6
Cn1c(/C(C#N)=C(\O)COc2ccc3ccccc3c2)nc2ccccc21 | -6 | -0.026 | 0.9 | 1.1 | 9
COc1cc(NC(=O)c2ccc3c(c2)OCO3)c2ncccc2c1 | · | 0.84 | · | · | ·
CCOC(=O)N1CCC(Nc2c(N3CCN(c4cc(Cl)ccc4C)CC3)c(=O)c2=O)CC1 | 20 | -4.1* | 0.9 | 0.8 | 7
Cc1nc2cc(F)ccc2n1C1CCN(S(=O)(=O)c2ccccc2)CC1 | 74* | -0.18 | 0.6 | 0.3 | 38
CCOc1ccc(C2=Nn3cnnc3SC2)cc1 | 27 | 0.7 | 0 | 0.7 | 95*
CCS(=O)(=O)N1CCN(c2ccccn2)CC1 | 20 | · | 0.8 | 0.8 | 24
C1CCc2c(nnc3c2-c2nonc2CC3)C1 | 12 | 2.2 | 0.9 | 0.9 | 6
COc1cc(NC(=O)C2CC(c3cccc(OC)c3OC)=NO2)cc(OC)c1OC (centres undefined) | -37 | 1.4 | 0.4 | 1.4 | 61*

Screens from PubChem BioAssay.
